Screening data: PubChem, several laboratories
Only some compounds are listed: those with a hit (about 4.5% of all), similar ones and a draw of the others.
Mdm2-MdmX inh = inhibitors of human Mdm2-MdmX association, primary screen, cell-based, luminescence, split luciferase, SaOS-2, uHTS | Protein Mdm4 (Homo sapiens) + E3 ubiquitin-protein ligase Mdm2 (Homo sapiens), … | AID 485346, 2010 | inhibition, % at 8 µM | SaOS-2 split-luciferase Mdm2/MdmX complementation | 330,000 tested, 3% active;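 active = inhibition of at least 50% at 8 µM in the primary screen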
Target sequence (O15151 whole entry, looked up): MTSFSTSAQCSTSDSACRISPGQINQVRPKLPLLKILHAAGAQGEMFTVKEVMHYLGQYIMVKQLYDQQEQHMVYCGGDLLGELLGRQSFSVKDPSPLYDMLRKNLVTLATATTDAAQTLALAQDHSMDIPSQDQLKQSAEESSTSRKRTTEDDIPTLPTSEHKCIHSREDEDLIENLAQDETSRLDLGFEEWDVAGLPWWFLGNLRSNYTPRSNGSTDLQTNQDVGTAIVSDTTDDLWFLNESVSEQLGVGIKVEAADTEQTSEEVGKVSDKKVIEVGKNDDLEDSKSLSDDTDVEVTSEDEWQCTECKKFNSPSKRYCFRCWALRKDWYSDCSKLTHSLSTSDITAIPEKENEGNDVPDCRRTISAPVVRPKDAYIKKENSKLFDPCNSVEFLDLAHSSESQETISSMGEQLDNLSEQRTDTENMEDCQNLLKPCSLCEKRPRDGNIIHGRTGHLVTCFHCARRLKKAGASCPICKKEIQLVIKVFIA
Target sequence (Q00987 whole entry, looked up): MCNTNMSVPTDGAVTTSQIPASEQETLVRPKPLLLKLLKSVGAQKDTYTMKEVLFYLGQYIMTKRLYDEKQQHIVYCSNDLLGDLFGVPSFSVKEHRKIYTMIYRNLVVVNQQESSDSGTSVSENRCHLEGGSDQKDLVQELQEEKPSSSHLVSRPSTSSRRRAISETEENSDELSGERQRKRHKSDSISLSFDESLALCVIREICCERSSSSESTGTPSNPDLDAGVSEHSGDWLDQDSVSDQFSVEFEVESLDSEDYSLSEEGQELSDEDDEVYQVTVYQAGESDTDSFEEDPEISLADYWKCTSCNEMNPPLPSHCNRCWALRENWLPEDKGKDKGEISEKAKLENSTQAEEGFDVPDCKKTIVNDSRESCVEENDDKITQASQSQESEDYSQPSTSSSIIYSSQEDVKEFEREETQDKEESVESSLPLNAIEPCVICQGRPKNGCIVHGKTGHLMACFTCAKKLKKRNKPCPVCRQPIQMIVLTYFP
Jurkat NFkB inh = inhibitors of induced NF-kB luciferase reporter, primary screen, TCR NF-kB activation inhibitor project, cell-based, luminescence, uHTS; inhibition, % at 4 µM; 330,000 tested, 0.53% active; Jurkat, PMA/ionomycin-induced NF-kB luciferase reporter; in the data active = inhibition above about 50%
697 NFkB inh = inhibitors of PMA/ionomycin-induced NF-kB reporter, 697 cells, primary screen, B-cell NF-kB inhibitor project, cell-based, luminescence, uHTS; 697 B-cell NF-kB luciferase reporter, 16 h; inhibition, % at 4 µM; 330,000 tested, 0.33% active; AID 435022, 2010; in the data active = inhibition above about 35%
CSC inhib = cancer stem cell viability inhibitors, primary screen, luminescence; cancer stem cell-like cells viability; inhibition, % at 7.5 µM; 300,000 tested, 1.1% active; AID 2717, 2010; in the data active = inhibition above about 75%; tested in HMLE shEcad cells
Gli-Sufu block = Gli-Sufu pathway antagonists, primary screen, luciferase luminescence, Sufu-KO-LIGHT cells, uHTS; Sufu-KO-LIGHT fibroblasts, Gli luciferase reporter luminescence; inhibition, % at 5 µM; 340,000 tested, 0.74% active;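 active = inhibition above about 55%, limit read from the data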;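 note: 0% = DMSO-treated cells and 100% = wells with medium but no cells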
Beta apoptosis = inhibitors of cytokine-induced beta cell apoptosis, primary screen, luminescence; INS-1E cytokine-induced death, ATP luminescence, 48 h; percent of positive-control rescue, neutral wells zero; protection from apoptosis, % (test concentration not listed); 300,000 tested, 0.8% active; AID 435005, 2010;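 active = Every replicate reaches about 75%, or at least half do and their mean reaches it too, limit read from the data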;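 note: 0% = cytokine-treated negative control wells and 100% = positive control rescue; higher means more ATP so stronger rescue from cytokine killing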
Mdm2 MdmX conf = Mdm2-MdmX complex disruptors, retested hits, confirmation, luminescence, single concentration; inhibition, % at 8 µM; Mdm2-MdmX binding, luminescent assay; shares compounds with Mdm2-MdmX inh; 10,000 tested, 55% active; in the data active = inhibition above about 40%
FLuc counter = full-length luciferase signal inhibition, confirmation, counter-screen for Mdm2/MdmX interaction inhibitor project, cell-based, single concentration, SaOS-2 | AID 504607, 2011 | shares compounds with Mdm2-MdmX inh | inhibition, % at 8 µM | 6,200 tested, 77% active | SaOS-2 full-length luciferase counterscreen, luminescence;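 active = mean inhibition at 8 µM reaching about 37%, which flags the compound as non-specific, limit read from the data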;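 note: p53-null SaOS-2 cells with luciferase driven by a doxycycline-inducible promoter; compound on cells about two nights before reading with doxycycline added after day one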
* hit, by the source's call; u = inconclusive; x = no result given.

SMILES	Mdm2-MdmX inh	Jurkat NFkB inh	697 NFkB inh	CSC inhib	Gli-Sufu block	Beta apoptosis	Mdm2 MdmX conf	FLuc counter
Cc1ccc(NC(=O)C2CCN(S(=O)(=O)c3cc([N+](=O)[O-])ccc3Cl)CC2)nc1	70.7*	14.6	2.4	25.5	-1.6	4.1	55.7*	42.4*
COc1ccc(-n2c(C)cc(C(=O)COC(=O)c3ccc(O)cc3O)c2C)cc1	10.6	28.3	-2.1	x	41.2	x	x	x
COc1ccc(C2NCCc3c2[nH]c2ccccc32)cc1CN1CCc2cc(OC)c(OC)cc2C1C (stereo not given)	x	x	x	x	-1.1	x	x	x
O=C(/C=C/c1ccc(O)cc1)c1ccccc1	-38.0	-34.8	-38.8	38.5	-5.6	-1.1	x	x
O=C(Nc1ccc(O)c(-c2nc3ccccc3s2)c1)C1=COCCO1	-8.5	10.7	-3.1	-8.1	-2.3	7.2	x	x
COc1ccc(C(=O)NC(=S)NNC(=O)c2cnccn2)cc1	64.2*	16.7	7.7	88.2*	5.6	76.8*	56.8*	40.6*
C/C(=N\Nc1nc(-c2ccccn2)nc2ccccc12)c1ccc(F)cc1	74.7*	19.5	-9.3	82.2*	8.8	87.5*	38.3	34.4
NC(=O)CC(NC(=O)Cc1ccc(Br)cc1)c1ccc(N2CCC(Br)CC2)c([N+](=O)[O-])c1 (stereo not given)	49.2	9.2	17.8	14.1	5.7	-1.5	x	x
O=c1oc(-c2ccccc2)cc(Cl)c1Cl	94.3*	8.4	16.3	26.2	-0.6	-17.7	81.5*	2.9
c1ccc(-c2nc(-c3ccncc3)no2)cc1	-133.4	-82.6	-105.0	-12.9	-76.1	0.3	x	x
Cc1cc(N2CCOCC2)nc(-c2ccccc2O)n1	14.9	-4.7	-24.6	12.5	-7.9	-4.8	x	x
NS(=O)(=O)c1ccc(CCNC(=O)c2cc(-c3ccccn3)nc3ccc(Br)cc23)cc1	76.9*	-6.6	17.4	9.4	2.8	16.3	16.3	x
CCOC(=O)N1C(=O)[C@@](c2ccc(Cl)cc2)(C(C)C)N1C(=O)OCC	88.3*	-3.3	1.4	77.8*	2.1	21.6	62.2*	33.2
Cc1ccc(OCCSCc2nnc(NC(=O)Nc3cccc(Cl)c3)s2)cc1	91.5*	27.7	-18.6	51.3	15.1	5.9	81.6*	96.7*
CCOc1ncccc1C(=O)OC(C)C(=O)Nc1ccc(Cl)cn1 (stereo not given)	14.8	8.0	-7.6	x	-6.0	x	x	x
Cc1nn(C)c(C(=O)NNC(=O)NC2CCCCC2)c1Cl	-4.2	-27.6	-41.1	x	-3.3	x	x	x
CNc1ccccc1C(=O)OC(C)C(=O)Nc1ccc(Cl)cn1 (stereo not given)	91.5*	-4.1	4.7	0.7	-10.4	x	83.2*	112.7*
COc1cccc(C(=O)Nc2ccc(C)cc2)c1	-101.8	-137.5	-117.9	4.1	-53.8	-3.0	x	x
CC[C@H](C)[C@@H](CN[C@H](C)CNC)NCCC(c1ccccc1)c1ccccc1	98.9*	-7.0	19.3	22.0	2.6	-7.4	93.4*	4.3
COc1ccc(-c2nc(CN3CCN(c4cc(C)nc(C)c4)CC3)c(C)o2)c2ccccc12	97.2*	-4.9	-14.6	-11.8	4.8	21.5	48.5*	34.4
COc1cc(/C=C2/SC(=O)N(Cc3ccccc3Cl)C2=O)ccc1OCc1ccncc1	50.7*	15.4	6.2	34.0	10.0	3.3	20.5	x
COc1ccc(C(=O)OCC2CC(c3ccccc3)=NO2)cc1OC (stereo not given)	-34.6	-15.7	15.1	-7.2	1.5	-3.9	x	x
O=C(CCN1C(=O)/C(=C\c2ccccc2F)SC1=S)N1CCCCC1	93.2*	19.4	5.3	66.5	-15.0	-45.4	67.0*	104.6*
O=C(ONC1=NCCCCC1)c1cccc([N+](=O)[O-])c1	55.6*	8.0	0.3	-6.0	-13.6	5.2	18.4	x
Cc1ccc(NC(=O)COC(=O)c2ccc(Cl)nc2)cc1S(=O)(=O)N1CCCCC1	5.0	6.3	3.2	0.0	-4.5	-3.5	x	x
SMILES	Mdm2-MdmX inh	Jurkat NFkB inh	697 NFkB inh	CSC inhib	Gli-Sufu block	Beta apoptosis	Mdm2 MdmX conf	FLuc counter
Cc1ccc(S(=O)(=O)NCc2ccc(C(=O)NCCCN3CCC(Cc4ccccc4)CC3)cc2)cc1	75.1*	20.4	-8.6	7.5	24.0	27.1	42.1*	43.3*
Cc1cc(Nc2nc3ccccc3nc2Cl)n(-c2ccccc2)n1	63.9*	-1.0	11.7	x	6.9	-13.8	58.7*	40.9*
O=C(Nc1ccc2c(c1)C(=O)NC2=O)c1ccc(Cl)s1	6.8	1.8	2.1	-5.7	4.2	x	x	x
S=c1[nH]nc(-c2ccco2)n1/N=C/C(Cl)=C/c1ccccc1	61.9*	-42.9	-245.3	82.9*	-27.6	2.5	-39.1	x
Cn1nc(-c2ccccc2)c(CSc2ccccc2Cl)c1Cl	52.6*	18.6	0.2	8.2	-19.0	-14.5	64.6*	55.9*
COc1ccc(-n2nc3c(N4CCC(C(=O)NCc5ccccc5C)CC4)nnc(C)c3c2C)cc1	99.7*	2.1	-50.3	-16.7	1.2	12.4	97.8*	50.9*
Cc1cccc(OCC(=O)NCC(=O)N/N=C/c2c(C)[nH]c3ccccc23)c1	14.0	13.2	7.1	24.0	2.6	5.5	x	x
COc1ccc(NC(=O)c2cc3ccccc3cc2OC)cc1	-77.8	-92.2	-136.4	43.8	-11.1	2.8	x	x
Cc1c(C(=O)Nc2cc(S(=O)(=O)N3CCOCC3)ccc2N2CCN(C)CC2)oc2ccccc12	55.6*	6.2	4.6	7.6	1.7	-13.6	38.8	64.8*
C=CCCC(=O)Nc1nc(C)c(-c2csc(Nc3cc(OC)ccc3OC)n2)s1	65.7*	46.2	-4.5	u	6.0	4.3	60.0*	45.8*
CCNC(=S)N1CCN(c2nc(CC)nc3sc4c(c23)CCCC4)CC1	2.6	3.1	-15.1	10.9	28.8	35.9	x	x
CC(C)Oc1ccc(CNS(=O)(=O)c2csc(C(N)=O)c2)cc1	17.7	-0.3	-36.7	18.8	-0.6	4.6	x	x
